Reference: PubChem BioAssay AID1159580 (chemical genetic matrix, 2015)
Hit rate of the full screen: of about 5,500 compounds, about 2,000 (36%) were called active. Another 18% or so got no clear call; they are omitted. Rule as the data show it: active = normalized growth mostly below about 0.91 (no sharp cut-off); inconclusive = no clear call, values can overlap the other calls; inactive = mostly above about 0.92. The list shows a part of the results.

Assay: chemical genetic growth profiling, strain panel (AID 1159580);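 also: tested at 20 µM; growth read once vehicle control cultures reached saturation at 30 °C; 1 = growth at the plate median or of vehicle wells; lower values mean less growth of the strain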
Conditions: growth OD

Measured: normalized growth

CC[C@@H](C(=O)[C@@H](C)[C@@H](O)[C@H](C)[C@@H]1O[C@@H]([C@@H](CC)C(=O)O)CC[C@@H]1C)[C@H]1OC2(C=C[C@@H](O)[C@]3(CC[C@@](C)([C@H]4CC[C@](O)(CC)[C@H](C)O4)O3)O2)[C@H](C)C[C@@H]1C (some centres undefined)
active: S. cerevisiae deletion strains, locus YJR066W, strain TOR1, hits give low values 0.237 | S. cerevisiae deletion strains, locus YKL085W, strain MDH1 (second series), hits give low values 0.812 | S. cerevisiae deletion strains, locus YKL085W, strain MDH1, hits give low values 0.812 | S. cerevisiae deletion strains, locus YKL160W, strain elf1, hits give low values 0.879 | S. cerevisiae deletion strains, locus YKR001C, strain vps1, hits give low values 0.108 | S. cerevisiae deletion strains, locus YLL001W, strain dnm1, hits give low values 0.833 | S. cerevisiae deletion strains, locus YLL026W, hits give low values 0.892 | S. cerevisiae deletion strains, locus YLL041C, strain sdh2, hits give low values 0.926 | S. cerevisiae deletion strains, locus YLR027C, strain aat2, hits give low values 0.858 | S. cerevisiae deletion strains, locus YLR039C, strain RIC1, hits give low values 0.294 | S. cerevisiae deletion strains, locus YLR102C, strain apc9, hits give low values 0.905 | S. cerevisiae deletion strains, locus YLR113W, strain HOG1, hits give low values 0.176 | S. cerevisiae deletion strains, locus YLR221C, strain rsa3, hits give low values 0.856 | S. cerevisiae deletion strains, locus YLR258W, strain gsy2, hits give low values 0.842 | S. cerevisiae deletion strains, locus YLR262C, strain YPT6 (second series), hits give low values 0.662 | S. cerevisiae deletion strains, locus YLR262C, strain YPT6, hits give low values 0.183 | S. cerevisiae deletion strains, locus YLR268W, strain sec22, hits give low values 0.843 | S. cerevisiae deletion strains, locus YLR342W, strain FKS1, hits give low values 0.852 | S. cerevisiae deletion strains, locus YLR370C, strain arc18, hits give low values 0.608 | S. cerevisiae deletion strains, locus YLR371W, strain rom2, hits give low values 0.624 | S. cerevisiae deletion strains, locus YLR418C, strain cdc73, hits give low values 0.681 | S. cerevisiae deletion strains, locus YML032C, strain rad52, hits give low values 0.882 | S. cerevisiae deletion strains, locus YML120C, strain ndi1, hits give low values 0.847 | S. cerevisiae deletion strains, locus YML124C, strain tub3, hits give low values 0.887 | S. cerevisiae deletion strains, locus YMR205C, strain PFK2, hits give low values 0.79 | S. cerevisiae deletion strains, locus YMR223W, strain ubp8, hits give low values 0.838 | S. cerevisiae deletion strains, locus YMR231W, strain pep5, hits give low values 0.0726 | S. cerevisiae deletion strains, locus YNL183C, strain NPR1, hits give low values 0.143 | S. cerevisiae deletion strains, locus YNL209W, strain ssb2, hits give low values 0.916 | S. cerevisiae deletion strains, locus YNL233W, strain BNI4, hits give low values 0.861 | S. cerevisiae deletion strains, locus YNL250W, strain rad50, hits give low values 0.868 | S. cerevisiae deletion strains, locus YNL271C, strain bni1, hits give low values 0.814 | S. cerevisiae deletion strains, locus YNL298W, strain CLA4, hits give low values 0.439 | S. cerevisiae deletion strains, locus YNL307C, strain MCK1, hits give low values 0.862 | S. cerevisiae deletion strains, locus YNR052C, strain pop2, hits give low values 0.735 | S. cerevisiae deletion strains, locus YOL006C, strain TOP1, hits give low values 0.192 | S. cerevisiae deletion strains, locus YOL147C, strain pex11, hits give low values 0.884 | S. cerevisiae deletion strains, locus YOR061W, strain CKA2, hits give low values 0.642 | S. cerevisiae deletion strains, locus YOR069W, strain VPS5, hits give low values 0.797 | S. cerevisiae deletion strains, locus YOR070C, strain gyp1, hits give low values 0.9 | S. cerevisiae deletion strains, locus YOR083W, strain WHI5, hits give low values 0.855 | S. cerevisiae deletion strains, locus YOR106W, strain vam3, hits give low values 0.0692 | S. cerevisiae deletion strains, locus YOR136W, strain idh2, hits give low values 0.905 | S. cerevisiae deletion strains, locus YOR144C, strain elg1, hits give low values 0.885 | S. cerevisiae deletion strains, locus YOR231W, strain MKK1, hits give low values 0.201 | S. cerevisiae deletion strains, locus YOR265W, strain rbl2, hits give low values 0.897 | S. cerevisiae deletion strains, locus YOR270C, strain vph1, hits give low values 0.287 | S. cerevisiae deletion strains, locus YOR290C, strain snf2, hits give low values 0.863 | S. cerevisiae deletion strains, locus YOR316C, strain cot1, hits give low values 0.908 | S. cerevisiae deletion strains, locus YPL051W, strain arl3, hits give low values 0.721 | S. cerevisiae deletion strains, locus YPL240C, strain hsp82, hits give low values 0.922 | S. cerevisiae deletion strains, locus YPL256C, strain CLN2, hits give low values 0.265 | S. cerevisiae deletion strains, locus YPR119W, strain clb2, hits give low values 0.92 | S. cerevisiae deletion strains, locus YPR163C, strain tif3, hits give low values 0.538 | S. cerevisiae deletion strains, locus YPR167C, strain met16, hits give low values 0.865 | S. cerevisiae deletion strains, strain wtn01, hits give low values 0.815
inactive: S. cerevisiae deletion strains, locus YKL009W, strain mrt4, hits give low values 0.934 | S. cerevisiae deletion strains, locus YKL068W, hits give low values 1.02 | S. cerevisiae deletion strains, locus YKL190W, strain CNB1, hits give low values 0.925 | S. cerevisiae deletion strains, locus YKR026C, strain gcn3, hits give low values 0.933 | S. cerevisiae deletion strains, locus YKR091W, strain srl3, hits give low values 0.937 | S. cerevisiae deletion strains, locus YLR058C, strain SHM2, hits give low values 0.935 | S. cerevisiae deletion strains, locus YLR320W, strain mms22, hits give low values 0.928 | S. cerevisiae deletion strains, locus YLR330W, strain CHS5, hits give low values 0.927 | S. cerevisiae deletion strains, locus YLR342W, strain FKS1 (second series), hits give low values 0.821 | S. cerevisiae deletion strains, locus YLR357W, strain rsc2, hits give low values 0.988 | S. cerevisiae deletion strains, locus YLR384C, strain iki3, hits give low values 0.954 | S. cerevisiae deletion strains, locus YML016C, strain PPZ1, hits give low values 0.978 | S. cerevisiae deletion strains, locus YMR058W, strain fet3, hits give low values 0.908 | S. cerevisiae deletion strains, locus YMR078C, strain ctf18, hits give low values 0.937 | S. cerevisiae deletion strains, locus YMR125W, strain sto1, hits give low values 0.932 | S. cerevisiae deletion strains, locus YMR129W, hits give low values 0.937 | S. cerevisiae deletion strains, locus YMR307W, strain GAS1, hits give low values 0.801 | S. cerevisiae deletion strains, locus YNL067W, strain RPL9B, hits give low values 0.963 | S. cerevisiae deletion strains, locus YNL071W, strain lat1, hits give low values 0.96 | S. cerevisiae deletion strains, locus YNL128W, strain TEP1, hits give low values 0.969 | S. cerevisiae deletion strains, locus YNL153C, strain GIM3, hits give low values 0.911 | S. cerevisiae deletion strains, locus YNL248C, strain rpa49, hits give low values 0.95 | S. cerevisiae deletion strains, locus YNL322C, strain KRE1 (second series), hits give low values 0.963 | S. cerevisiae deletion strains, locus YNR049C, strain mso1, hits give low values 0.923 | S. cerevisiae deletion strains, locus YOL012C, strain htz1 1.26 | S. cerevisiae deletion strains, locus YOR001W, strain rrp6, hits give low values 0.909 | S. cerevisiae deletion strains, locus YOR080W, strain dia2, hits give low values 0.961 | S. cerevisiae deletion strains, locus YOR184W, strain ser1, hits give low values 0.892 | S. cerevisiae deletion strains, locus YPL055C, strain LGE1, hits give low values 0.934 | S. cerevisiae deletion strains, locus YPL078C, strain atp4, hits give low values 0.939 | S. cerevisiae deletion strains, locus YPL106C, strain sse1, hits give low values 0.932 | S. cerevisiae deletion strains, locus YPR141C, strain kar3, hits give low values 1 | S. cerevisiae strains, strain wild type, hits give low values 0.925
